ATXN2 expr inh: inhibitors of ATXN2 expression; HEK-293 ATXN2-luciferase reporter, luminescence, 24 h; Potency, µM (series often up to 57 µM), for inactives: at the top dose activity change, negative = inhibition, hits mostly inhibitors; hit rate 0.72% among 360,000; note: % is set by controls: 0 for no effect and ±100 for the full control effect; nearly all actives have a fitted effect of over 55% in size
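ATXN2-luciferase reporter cells (luciferase flanked by upstream and downstream ATXN2 gene portions) were treated 24 h at 37 °C with compounds at up to 57 uM. SteadyGlo luminescence gave expression; GF-AFC fluorescence gave viability.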
Nrf2 block: blocks Nrf2 signaling; hit rate 2.1% among 360,000; A549 ARE-Fluc reporter, luciferase luminescence, 18-24 h; Potency, µM (top dose mostly 46 µM), without a hit: at the highest dose activity change, negative = inhibition, usual class: inhibitors; AID 504444; note: % is set by controls: 0 for no effect and ±100 for the full control effect; nearly all actives have a fitted effect of over 60% in size
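Cells were seeded and rested 2 h, then exposed to compounds for 18-24 h. CellTiter-Fluor was read first as a viability measure. BugLite was added 15 min before the final luminescent read of ARE-luciferase activity in A549 cells.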
S2 tox: cell viability loss in ATXN counter-screen. Potency, µM (titrated, usually from 56.7 µM), hits mostly cytotoxic. hit rate 0.49% among 400,000. S2 cells (HEK-293 line with an ATXN2-luciferase reporter) viability, CellTiter-Fluor protease fluorescence, 24 h; note: nearly all actives have a fitted effect of over 40% in size
A549 tox: kills or reduces viability of A549 cells in Nrf2 counter-screen; A549 ARE-Fluc cells, CellTiter-Fluor viability, 18-24 h; Potency, µM (titrated, usually from 46 µM), without a hit: at the highest dose activity change, negative = cytotoxicity, hits mostly inhibitors; hit rate 0.16% among 390,000; AID 504648; note: % is set by controls: 0 for no effect and ±100 for the full control effect
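Cytotoxicity counterscreen: CellTiter-Fluor fluorescence was measured in A549 ARE_Fluc cells after 18-24 h of compound exposure in a concentration series. The subsequent BugLite luminescent read reports ARE-luciferase activity.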
TGFb inhibitor: blocks TGF-b signaling; Potency, µM (doses to about 46.1 µM), inactives show at the top dose activity, negative = inhibition, usual class: inhibitors; AID 588855; HepG2 CAGA-GFP TGF-b/SMAD3 reporter, GFP fluorescence, 18 h; TGF-beta stimulated, 500 pg/mL final; hit rate 1.2% among 410,000; note: % is set by controls: 0 for no effect and ±100 for the full control effect; nearly all actives have a fitted effect of over 65% in size
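Smad-responsive CAGA-GFP expression was quantified in HEPG2 cells exposed to compounds and 500 pg/mL final TGF-beta for 18 h at 37 degrees C; unstimulated wells defined full inhibition.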
HepG2 tox: counter-screen for TGF-b inhibitors: cytotoxicity in HepG2 cells | hit rate 0.76% among 410,000 | Potency, µM (titrated, usually from 46.1 µM), without a hit: at the highest dose activity change, negative = cytotoxicity, most hits filed as cytotoxic | AID 588856 | HepG2 CAGA-GFP viability, ATP luminescence, 18 h
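CellTiter-Glo luminescence gave cytotoxicity after 18 hours at 37 degrees C. The cells were HepG2 CAGA-GFP in 1% FBS DMEM, stimulated with 500 pg/mL TGF-beta after compound addition. %Activity was normalised to no-cell wells (complete cell-killing) and DMSO (no toxicity), and curves were fitted and classified.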
Numbers without * were called inactive; i = inactive; ? = inconclusive; . = not tested or not shown; ! = not confirmed by another sample; [ ] = dose if it differs, or a comment. Most compounds without a hit are left out; they make up all but 3.8% or so of the library. Calls come from the whole dose curve; as a rule, active = well fitted curve in the direction sought with a large enough effect; inconclusive = small, poorly fitted or top-dose-only effect, or another doubt; inactive = no such curve, though single readings can be large; an effect the other way counts as inactive or inconclusive. Potency is the fitted concentration of half-maximal effect.

SMILES | ATXN2 expr inh | Nrf2 block | S2 tox | A549 tox | TGFb inhibitor | HepG2 tox
CC[n+]1c(/C=C/C=C/c2ccc(N(C)C)cc2)sc2ccccc21 | ? | ? | . | -25.4% | ? | -15.5%
Cc1ccc(Cl)cc1N1CCN(C(=O)C2CCCN(S(=O)(=O)c3ccc(Br)s3)C2)CC1 (configuration not stated) | -5.0% | -26.3% | i | -0.5% | ? | 4.2%
COC(=O)C1=C(c2ccc(OC(F)(F)F)cc2)C[C@@H]2CC[C@H]1N2C(=O)NCCOc1ccc(OC)cc1 | ? | 23.1µM* | ? | -22.0% | ? | -9.3%
O=C1NCCOC(=O)[C@H](Cc2ccc(F)cc2)CC/C=C/C[C@@H]1CC(=O)N(CCO)Cc1ccccc1 | -3.7% | -16.7% | i | -0.9% | ? | -13.2%
CCOC(=O)c1c(-n2c(C)cc(C=C3C(=O)NC(=S)NC3=O)c2C)sc2c1CCCC2 | 20µM* | ? | 22.4µM* | ? | ? | -46.9%
COC(=O)C1=C(c2ccc(OC(F)(F)F)cc2)C[C@@H]2CC[C@H]1N2C(=O)NCCNC(C)=O | -6.3% | 2.7% | i | 9.4% | ? | -3.0%
O=C1NCc2c1c1c3ccccc3[nH]c1c1[nH]c3ccccc3c21 | . | ? | . | -20.7% | ? | 12.6µM*
CC(C)(N)Cc1ccccc1Cl | 8.4% | . | i | . | . | .
COC(=O)C1=C(c2ccc(F)cc2OCc2ccccc2)C[C@@H]2CC[C@H]1N2C(=O)NCCc1ccc(F)cc1 | ? | 18.4µM* | ? | ? | ? | -6.2%
COc1cc(C)c(C(=O)CC(=O)c2c(C)cc(OC)cc2C)c(C)c1 | 25.1µM* | ? | i | 1.4% | 5.9% | -63.3%
COC(=O)C1=C(c2ccc(Cl)c(C(F)(F)F)c2)C[C@@H]2CC[C@H]1N2C(=O)NCCNC(C)=O | 2.0% | 22.5% | i | -0.3% | 7.8% | 1.1%
CCc1ccccc1NC(=O)C1CCCN(c2ncnc3onc(C)c23)C1 (configuration not stated) | -5.2% | ? | i | -12.9% | -15.3% | 3.9%
COc1ccc(CC(=O)N2CCN(C)CC2)cc1 | 7.5% | -0.1% | i | 0.2% | -0.9% | -5.2%
NC(N)=Nc1ccc2[nH]c3c(c2c1)C[C@@]1(O)[C@H]2Cc4ccc(O)c5c4[C@@]1(CCN2CC1CC1)[C@H]3O5 | -10.1% | 29.7% | ? | -7.6% | 14.1µM*! | -52.6%
O=C(c1ccc2c(c1)N(Cc1c(F)cccc1Cl)C(=O)c1ccccc1S2)N1CCC2(CC1)OCCO2 | -37.2% | 20.6µM* | i | ? | -15.0% | -15.7%
Clc1ccc(C[n+]2c(-c3ccccc3)cc(-c3ccccc3)cc2-c2ccccc2)cc1 | ? | 20.6µM* | 10µM* | ? | ? | -82.4%
COC(=O)C1=C(c2ccc(Cl)c(C(F)(F)F)c2)C[C@@H]2CC[C@H]1N2C(=O)NCCOc1ccccc1Cl | ? | 23.1µM* | ? | ? | ? | -25.8%
Cc1cccc(N2CCN(C(=O)CCNS(=O)(=O)c3ccc4c(c3)oc(=O)n4C)CC2)c1C | -33.3% | 20.6µM* | i | 1.6% | -26.0% | -5.8%
Cc1cc[n+](Cc2ccccc2)cc1 | -9.6% | 18.4µM* | i | -0.6% | 0.5% | -12.7%
CCCC12CN3CC(C)(CN(C1)C3c1c(C)[nH]c(=O)[nH]c1=O)C2=O (configuration not stated) | 7.7% | 10.5% | i | 7.7% | 27.7% | -1.8%
Cc1ccc(C(=O)Nc2nc3ccccc3n2CCN2CCCC2)cc1 | 18.7% | ? | i | 0.5% | 12.9% | -7.7%
C=CCc1ccccc1OCCn1c(C2CC(=O)N(Cc3ccc(F)cc3)C2)nc2ccccc21 (configuration not stated) | ? | -5.7% | . | -1.8% | 15.8µM* | -108.4%
COC(=O)C1=C(c2ccc3ccccc3c2)C[C@@H]2CC[C@H]1N2C(=O)NCc1ccc(C(F)(F)F)cc1 | ? | 23.1µM* | i | -24.6% | ? | -26.1%
Cc1ccc(NC(=O)Nc2cc3c(cc2N2CCCCC2)n(C)c(=O)n3C)cc1Cl | -17.7% | 20.6µM* | i | -19.0% | ? | -9.5%
Clc1ccc(COC(Cn2ccnc2)c2ccc(Cl)cc2Cl)c(Cl)c1 (configuration not stated) | ? | ? | ? | -5.0% | ? | 15.8µM*!
SMILES | ATXN2 expr inh | Nrf2 block | S2 tox | A549 tox | TGFb inhibitor | HepG2 tox
CCCCCCCSc1cc(OC)c(CCNC)cc1OC | ? | . | ? | -5.4% | ? | -94.8%
Cc1cc(-c2ccccc2)cc(-c2ccccc2)[n+]1CCc1ccccc1 | ? | ? | ? | -9.1% | ? | -27.8%
COC(=O)C1=C(c2ccc(F)cc2OCc2ccccc2)C[C@@H]2CC[C@H]1N2C(=O)NCCOc1ccccc1 | ? | ? | ? | -18.6% | ? | -19.8%
Clc1ccc(-c2csc3ncnc(Sc4nnnn4C4CC4)c23)cc1 | . | . | . | . | ? | -99.0%
COC(=O)C1=C(c2ccc(F)cc2OCc2ccccc2)C[C@@H]2CC[C@H]1N2C(=O)NCc1ccccc1Cl | -20.0% | 5.17µM* | i | -15.5% | -6.9% | -14.8%
COC(=O)C1=C(c2ccc(-c3ccccc3)c(F)c2)C[C@@H]2CC[C@H]1N2C(=O)NCCOc1ccc(OC)cc1 | -33.0% | 16.4µM* | ? | -17.1% | ? | 4.4%
O=S(=O)(O)C(F)(F)C(F)(F)C(F)(F)C(F)(F)C(F)(F)C(F)(F)C(F)(F)C(F)(F)F | 14.8%[116 µM] | . | ? | . | . | .
COC(=O)C1=C(c2ccc3ccccc3c2)C[C@@H]2CC[C@H]1N2C(=O)NCc1ccc(F)cc1 | ? | ? | ? | -17.6% | ? | 5.6%
CCOC(=O)c1c(-n2c(C)cc(/C=C3/C(=O)NC(=O)N(CC)C3=O)c2C)sc2c1CCCC2 | -23.9% | -11.8% | i | -1.9% | -24.7% | -17.1%
C1=C(c2c[nH]c3ccccc23)CCN(Cc2ccccc2)C1 | -15.3% | 6.51µM* | ? | -6.5% | ? | -50.7%
O=C(CN1CC=C(c2ccccc2)CC1)Nc1cc(Cl)ccc1Cl | -1.5% | 7.8% | i | 10.0% | 12.6µM* | -11.2%
CC(=O)c1cn(Cc2ccccc2F)c2ccccc12 | -33.9% | 5.8µM* | i | -8.2% | ? | -67.8%
CC(C(O)c1ccccc1)N(C)C/C=C/c1ccccc1 (configuration not stated) | -19.6% | . | i | . | . | .
